Laboratory results taken from PubChem BioAssay (NCATS).
Inconclusive results are not listed. Where a call stands in place of a potency, no number is given. The source made the active and inactive calls. Unless noted, the call rests on the fitted dose curve; in most records, active means well fitted curve in the direction sought with a large enough effect; inconclusive means small, poorly fitted or top-dose-only effect, or another doubt; inactive means no such curve, though single readings can be large; an effect the other way counts as inactive or inconclusive. Peptide text beside a SMILES is read from it.

How the values were obtained:
[1] = target: Voltage-gated inwardly rectifying potassium channel KCNH2 (Homo sapiens) (UniProt Q12809); assay: qHTS Assay for Small Molecule Inhibitors of the Human hERG Channel Activity (AID 588834); conditions: U2OS BacMam hERG, FluxOR thallium flux fluorescence; series mostly up to 46.1 µM;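 further: lower thallium flux fluorescence means stronger hERG block; nearly all actives have a fitted effect of over 50% in size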; further: potency means the concentration at half of the fitted maximal effect
Sequence of Voltage-gated inwardly rectifying potassium channel KCNH2 (Homo sapiens) (Q12809 whole entry, looked up): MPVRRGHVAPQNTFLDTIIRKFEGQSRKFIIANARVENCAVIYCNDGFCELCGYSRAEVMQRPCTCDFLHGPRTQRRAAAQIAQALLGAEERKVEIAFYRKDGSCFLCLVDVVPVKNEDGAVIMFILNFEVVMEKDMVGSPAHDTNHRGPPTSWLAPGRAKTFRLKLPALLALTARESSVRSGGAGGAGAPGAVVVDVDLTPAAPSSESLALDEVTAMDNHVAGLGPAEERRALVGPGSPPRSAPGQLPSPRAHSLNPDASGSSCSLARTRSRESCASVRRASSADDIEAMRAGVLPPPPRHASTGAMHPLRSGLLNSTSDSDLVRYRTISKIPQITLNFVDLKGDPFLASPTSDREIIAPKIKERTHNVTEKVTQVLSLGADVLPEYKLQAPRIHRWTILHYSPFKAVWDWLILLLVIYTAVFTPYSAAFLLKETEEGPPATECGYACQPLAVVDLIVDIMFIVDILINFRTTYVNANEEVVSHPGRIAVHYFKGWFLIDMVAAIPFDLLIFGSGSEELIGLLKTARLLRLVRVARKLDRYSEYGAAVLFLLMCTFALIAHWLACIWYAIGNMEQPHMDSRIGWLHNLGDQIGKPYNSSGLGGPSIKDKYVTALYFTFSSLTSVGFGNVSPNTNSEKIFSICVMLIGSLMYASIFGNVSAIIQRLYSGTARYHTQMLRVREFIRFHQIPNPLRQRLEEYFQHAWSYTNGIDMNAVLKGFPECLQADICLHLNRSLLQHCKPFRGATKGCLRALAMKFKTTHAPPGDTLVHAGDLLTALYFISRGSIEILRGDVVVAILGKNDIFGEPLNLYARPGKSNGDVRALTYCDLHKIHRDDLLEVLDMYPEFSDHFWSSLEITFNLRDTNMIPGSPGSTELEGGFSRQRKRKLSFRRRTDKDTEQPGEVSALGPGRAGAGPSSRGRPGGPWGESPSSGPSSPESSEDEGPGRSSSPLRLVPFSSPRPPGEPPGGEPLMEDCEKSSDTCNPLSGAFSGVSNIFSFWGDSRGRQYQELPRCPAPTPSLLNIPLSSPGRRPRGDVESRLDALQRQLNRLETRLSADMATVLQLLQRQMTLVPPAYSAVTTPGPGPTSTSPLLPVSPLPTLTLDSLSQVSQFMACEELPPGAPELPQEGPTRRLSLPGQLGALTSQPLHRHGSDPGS
Outline: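 Thallium-flux (FluxOR) read-out on FDSS: fluorescence read 10 s before and 2 min after stimulation buffer. hERG-BacMam-transduced U2OS cells, compound exposure about 10 min. AC50 by standard Hill equation.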

[2] = S16 Schwann cell PMP22 intronic element firefly luciferase assay (AID 624032); conditions: S16 rat Schwann cells, PMP22 element FLuc, 24 h; series mostly up to 57.5 µM; further: nearly all actives have a fitted effect of over 30% in size; further: potency means the concentration at half of the fitted maximal effect
Outline: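 Rat S16 Schwann cells stably carrying firefly luciferase driven by a PMP22 intronic element, in 10% FBS, treated 24 h at 37 C. ONE-Glo luminescence normalized to PTC124 control and DMSO (0%); curves classed by r2, magnitude and activity.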

[3] = S16 Schwann cell viability assay (CellTiter-Glo assay) (AID 624031); conditions: S16 rat Schwann cells viability, 24 h; series mostly up to 57.5 µM;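 further: cellular ATP luminescence as a viability measure; nearly all actives have a fitted effect of over 70% in size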
Outline: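 Untransfected S16 rat Schwann cells; compound 24 h, 37 °C/5% CO2; CellTiter-Glo ATP luminescence. % activity vs no-cell wells and DMSO controls (0%); concentration-effect curves classed by r2, response magnitude, activity.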

[4] = S16 Schwann cell PMP22 intronic element beta-lactamase assay (AID 624044; calls by dose curve; further: nearly all actives have a fitted effect of over 15% in size; further: potency means the concentration at half of the fitted maximal effect); conditions: S16 rat Schwann cells, PMP22 element beta-lactamase FRET, 24 h; series mostly up to 38.3 µM
Outline: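 Beta-lactamase reporter under a PMP22 intronic regulatory element in stable S16 rat Schwann cells; 24 h compound exposure. 460 nm blue signal normalized between DMSO (0%) and potassium clavulanate, with 535 nm FRET tracking viability; curves classed by r2 and response.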

[5] = target: Luciferin 4-monooxygenase (Photinus pyralis) (UniProt P08659); assay: Biochemical firefly luciferase enzyme assay for NPC (AID 624030); further: nearly all actives have a fitted effect of over 70% in size; further: potency means the concentration at half of the fitted maximal effect; conditions: purified P. pyralis luciferase, luminescence, 5 min; series mostly up to 58.6 µM
Sequence of Luciferin 4-monooxygenase (Photinus pyralis) (P08659 whole entry, looked up): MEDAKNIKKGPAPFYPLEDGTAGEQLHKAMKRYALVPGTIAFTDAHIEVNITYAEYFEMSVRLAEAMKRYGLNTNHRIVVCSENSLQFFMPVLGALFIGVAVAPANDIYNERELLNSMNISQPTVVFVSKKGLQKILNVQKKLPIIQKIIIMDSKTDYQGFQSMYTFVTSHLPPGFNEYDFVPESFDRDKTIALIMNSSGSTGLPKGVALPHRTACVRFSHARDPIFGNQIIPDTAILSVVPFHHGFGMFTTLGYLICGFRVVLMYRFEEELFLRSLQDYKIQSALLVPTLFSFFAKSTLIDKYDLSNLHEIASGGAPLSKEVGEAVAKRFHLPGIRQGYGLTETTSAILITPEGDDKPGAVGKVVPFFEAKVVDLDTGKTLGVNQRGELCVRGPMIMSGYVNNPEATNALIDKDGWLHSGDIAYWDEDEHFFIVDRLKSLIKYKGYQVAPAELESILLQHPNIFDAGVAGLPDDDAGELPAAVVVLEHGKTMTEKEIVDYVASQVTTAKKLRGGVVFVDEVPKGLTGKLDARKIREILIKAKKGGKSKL
Outline: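 Purified P. pyralis luciferase at 10 nM in 50 mM Tris Acetate (final), luminescence read within 5 minutes of enzyme addition to compounds. Activity normalised to PTC124 versus DMSO; concentration-response curves classed by r2, magnitude and activity.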

[6] = qHTS Assay for Identification of Small Molecule Agonists for NFkB Signaling Pathway. (AID 624478); conditions: NFkB pathway reporter cell assay, agonist mode, cells co-stimulated with 10 pM TNF alpha; series mostly up to 46.1 µM;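 further: compounds tested together with TNF alpha at its EC50 of 10 pM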
Outline: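 Assay medium contained 0.5% FBS and 10 mM HEPES pH 7.3. Compounds were added together with TNF alpha (10 pM final), incubated 5 h at 37 C, and the beta-lactamase signal was measured fluorometrically.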

[7] = Cytotoxicity counterscreen for NFkB agonists and antagonists (AID 624476); conditions: NFkB reporter cell line viability counterscreen; series mostly up to 46.1 µM;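 further: cells exposed to compound for 48 hours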; further: potency means the concentration at half of the fitted maximal effect

## C=C1C(=CC=C2CCC[C@@]3(C)[C@@H]2CC[C@H]3[C@H](C)CCCC(C)C)C[C@@H](O)C[C@@H]1O
[1]
  Potency: inactive
[2]
  Potency: 0.0287 µM (active)

## Nc1ncnc2c1ncn2[C@@H]1O[C@H](COP(=O)(O)OP(=O)(O)OP(=O)(O)O)[C@@H](O)[C@H]1O
[1]
  Potency: inactive
[3]
  Potency: inactive
[2]
  Potency: inactive
[4]
  Potency: inactive

## CC(Cc1ccc(O)c(O)c1)C(C)Cc1ccc(O)c(O)c1 (centres undefined)
[1]
  Potency: inactive
[2]
  Potency: 8.09 µM (active)
[4]
  Potency: 22.4 µM (active)

## Nc1c(N=Nc2ccc(-c3ccc(N=Nc4cc(S(=O)(=O)O)c5ccccc5c4N)cc3)cc2)cc(S(=O)(=O)O)c2ccccc12
[1]
  Potency: inactive
[5]
  Potency: 32.2 µM (active)
[4]
  Potency: inactive

## COC(=O)C1=C(C#N)NC(C)=C(C(=O)OC(C)C)C1c1cccc([N+](=O)[O-])c1 (centres undefined)
[1]
  Potency: inactive
[5]
  Potency: inactive
[2]
  Potency: 16.1 µM (active)

## COC(=O)[C@H]1[C@H]2C[C@@H]3c4[nH]c5ccccc5c4CCN3C[C@H]2C[C@@H](OC(=O)c2cc(OC)c(OC)c(OC)c2)[C@@H]1OC
[1]
  Potency: 0.355 µM (active)
[5]
  Potency: inactive
[2]
  Potency: 0.907 µM (active)
[4]
  Potency: 3.98 µM (active)

## CO[C@H](C(=O)[C@@H](O)[C@@H](C)O)C1Cc2cc3cc(O[C@H]4C[C@@H](O[C@H]5C[C@@H](O)[C@H](O)[C@@H](C)O5)[C@@H](O)[C@@H](C)O4)c(C)c(O)c3c(O)c2C(=O)[C@H]1O[C@H]1C[C@@H](O[C@H]2C[C@@H](O[C@H]3C[C@](C)(O)[C@H](O)[C@@H](C)O3)[C@H](O)[C@@H](C)O2)[C@H](O)[C@@H](C)O1 (some centres undefined)
[1]
  Potency: inactive
[5]
  Potency: inactive
[2]
  Potency: inactive
[4]
  Potency: 22.4 µM (active)

## CC(C)(C)C(=O)OCOC(=O)[C@@H]1N2C(=O)[C@@H](N=CN3CCCCCC3)[C@H]2SC1(C)C
[1]
  Potency: inactive
[5]
  Potency: inactive
[4]
  Potency: inactive

## CO[C@H]1C[C@@H]2CC[C@@H](C)[C@@](O)(O2)C(=O)C(=O)N2CCCC[C@H]2C(=O)O[C@H]([C@H](C)C[C@@H]2CC[C@@H](OCCO)[C@H](OC)C2)CC(=O)[C@H](C)/C=C(\C)[C@@H](O)[C@@H](OC)C(=O)[C@H](C)C[C@H](C)/C=C/C=C/C=C/1C
[1]
  Potency: inactive
[5]
  Potency: inactive
[4]
  Potency: inactive

## CCN(CC)Cc1cc(Nc2ccnc3cc(Cl)ccc23)ccc1O
[5]
  Potency: inactive

## O=C(O)c1cc(=O)c2c3nc4ccccc4oc-3cc(=O)c2[nH]1
[1]
  Potency: inactive
[4]
  Potency: inactive

## NC(=O)c1ncn(C2OC(CO)C(O)C2O)n1 (centres undefined)
[1]
  Potency: inactive
[5]
  Potency: inactive
[2]
  Potency: inactive
[4]
  Potency: inactive

## CC(=O)N[C@@H](CC(=O)O)C(=O)N[C@@H](CCC(=O)O)C(=O)O (Ac-Asp-Glu-OH)
[1]
  Potency: inactive
[5]
  Potency: inactive
[2]
  Potency: inactive
[4]
  Potency: inactive

## O=S(=O)(O)c1cc(O)c2c(N=Nc3ccc(Nc4ccccc4)c4c(S(=O)(=O)O)cccc34)cc(S(=O)(=O)O)cc2c1
[1]
  Potency: inactive
[5]
  Potency: 32.2 µM (active)
[4]
  Potency: inactive

## CNC1CCN(C(Cc2cccc(-c3ccncc3)c2)C(=O)c2sc3c(F)ccc(F)c3c2Cl)CC1 (centres undefined)
[6]
  outcome: inactive

## Oc1cc(O)c2c(c1)OC(c1ccc(O)c(O)c1)C(O)C2 (centres undefined)
[5]
  Potency: inactive
[2]
  Potency: inactive
[4]
  Potency: inactive

## CCCCCCCCCCCCCCCCCCOP(=O)([O-])OC1CC[N+](C)(C)CC1
[5]
  Potency: inactive
[7]
  Potency: inactive
[6]
  outcome: inactive

## CCOc1cc2ncc(C#N)c(Nc3ccc(OCc4ccccn4)c(Cl)c3)c2cc1NC(=O)/C=C/CN(C)C
[7]
  Potency: 37.2 µM (active)
[6]
  outcome: inactive

## C#C[C@]1(O)CC[C@H]2[C@@H]3CCC4=CCCC[C@@H]4[C@H]3C(=C)C[C@@]21CC
[5]
  Potency: inactive
[2]
  Potency: inactive
[4]
  Potency: inactive

## CCC1(O)CC2CN(CCc3c([nH]c4ccccc34)[C@@](C(=O)OC)(c3cc4c(cc3OC)N(C=O)[C@H]3[C@](O)(C(=O)OC)[C@H](OC(C)=O)[C@]5(CC)C=CCN6CC[C@]43[C@@H]65)C2)C1 (some centres undefined)
[7]
  Potency: inactive
[6]
  outcome: inactive

## Cc1ccccc1OCC(O)CNCCOc1ccc(C(N)=O)cc1 (centres undefined)
[5]
  Potency: inactive
[2]
  Potency: inactive
[4]
  Potency: inactive

## COC(C(=O)C(O)C(C)O)C1Cc2cc3cc(OC4CC(OC5CC(O)C(O)C(C)O5)C(O)C(C)O4)c(C)c(O)c3c(O)c2C(=O)C1OC1CC(OC2CC(OC3CC(C)(O)C(O)C(C)O3)C(O)C(C)O2)C(O)C(C)O1 (centres undefined)
[3]
  Potency: inactive
[2]
  Potency: inactive
[4]
  Potency: 22.4 µM (active)

## CC[C@@H](C(=O)O)C1CC[C@H](C)C([C@@H](C)[C@H](O)[C@H](C)C(=O)[C@H](CC)C2O[C@]3(C=C[C@@H](O)[C@]4(CC[C@@](C)(C5CC[C@](O)(CC)[C@H](C)O5)O4)O3)[C@H](C)C[C@@H]2C)O1 (some centres undefined)
[6]
  outcome: inactive
